Measurements taken from PubChem BioAssay (NCATS).
Inconclusive results are not listed. The source made the active and inactive calls. Unless noted, calls come from the whole dose curve; as a rule, active = well fitted curve in either direction with a large enough effect (not every such curve was filed as active); inconclusive = small, poorly fitted or top-dose-only effect, or another doubt; inactive = flat fitted curve, though single readings scatter.

Key:
[1] = target: Lysosomal acid glucosylceramidase (Homo sapiens) (UniProt P04062); assay: Glucocerebrosidase-p2 (AID 348; in the data active = potency below about 10 µM; note: potency is the fitted concentration of half-maximal effect); details: purified GBA, blue fluorogenic substrate, 40 min
Method in brief: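 Compounds titrated from 0.6 nM upwards against 0.2 nM enzyme in pH 5.9 citric acid/KH2PO4, taurocholate, tween-20; blue fluorogenic substrate 80 uM, 40 min room temperature, stopped and read Ex 365/Em 440 for AC50.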

[2] = AP1 Signaling Pathway (AID 357); details: ME-180 AP-1-bla reporter, EGF-induced, beta-lactamase ratio, 5 h; at 7.69 µM (top of the series) unless noted;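 note: ME-180 reporter cells stimulated with EGF at its EC50 level; % is set by controls: 0 for no effect and ±100 for the full control effect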
Method in brief: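 Cells are seeded overnight, exposed to compound titrations and an EC50 level of EGF for 5 hours at 37 °C, then loaded with CCF4 dye for 2.5 hours. Beta-lactamase activity under the AP-1 element is read as a blue/green ratio.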

[3] = Stat Signaling Pathway (AID 446); details: ME-180 SIE beta-lactamase reporter, IL-6 stimulated, 5 h; at 7.69 µM (top of the series) unless noted;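 note: ME-180 cervical cancer cells given 40 pM IL-6 alongside compound; SIE-controlled beta-lactamase reporter measured as 460/530 nm FRET emission ratio; % is set by controls: 0 for no effect and ±100 for the full control effect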
Method in brief: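 Reporter line: ME-180 cervical carcinoma, SIE-beta-lactamase. Treatment: compound with 40 pM IL-6, 5 hrs, 37 C, in low-serum OPTI-MEM with 10 mM HEPES pH 7.3. Detection: 460/530 nm fluorescence.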

[4] = target: 3',5'-cyclic-AMP phosphodiesterase 4B (Homo sapiens) (UniProt Q07343); assay: qHTS Assay for Inhibitors of PDE-IV (AID 607; active = well fitted activation curve with a large enough effect in the main read-out, with a control signal flat, not every such curve was filed as active; note: % of control where 0% means no effect); details: HEK293 ACTOne CNG channel cells, membrane potential fluorescence; series mostly up to 22.9 µM
Method in brief: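 Cell-based read-out of cAMP via a modified cyclic nucleotide-gated channel and membrane potential dye (535/590 nm) in HEK293 cells expressing PDE4 endogenously. Compounds tested up to 22.9 uM final; 100 uM RO 20-1724 reference.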

[5] = target: ATP-dependent 6-phosphofructokinase (Trypanosoma brucei brucei) (UniProt O15648); assay: qHTS Assay to Find Inhibitors of T. brucei phosphofructokinase: hit validation (AID 492961; active = well fitted curve in the direction sought with a large enough effect; an effect the other way counts as inactive or inconclusive;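 note: luminescence reports ADP formed as PFK phosphorylates fructose-6-phosphate with ATP; % is set by controls: 0 for no effect and ±100 for the full control effect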); details: T. brucei PFK, ADP-Glo luminescence; series mostly up to 51.4 µM
Method in brief: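 Measures ADP output of PFK (1.25 nM) at 0.1 mM ATP, 0.5 mM F6P, pH 8.0 TEA buffer with 5 mM MgCl2. No-enzyme wells define full inhibition; uninhibited enzyme wells define zero.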

[6] = qHTS profiling for inhibitors of Plasmodium falciparum proliferation (AID 504749; active = well fitted curve in the direction sought with a large enough effect; an effect the other way counts as inactive or inconclusive;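 note: 0% = DMSO vehicle and full inhibition = artemisinin control; nearly all actives have a fitted effect of over 60% in size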); details: P. falciparum in erythrocytes, SYBR Green DNA, 72 h, at 28.7 µM (top of the series)
Method in brief: (§1)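 Infected RBCs, 0.3% parasitemia/2.5% Hct final; cpd 72 h, 37 C, 5% CO2; lysis buffer with saponin/triton/SYBR Green I, o/n RT dark; FI 485/535; norm. to artemisinin (0.29 uM) and DMSO.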

ATS189 = assay: as above; details: P. falciparum in erythrocytes, SYBR Green DNA, 72 h; series mostly up to 28.7 µM
Method in brief: as §1

CP192 = assay: as above; details: P. falciparum in erythrocytes, SYBR Green DNA, 72 h; series mostly up to 28.7 µM
Method in brief: as §1

CP201 = assay: as above; details: P. falciparum in erythrocytes, SYBR Green DNA, 72 h; series mostly up to 28.7 µM
Method in brief: as §1

CP247 = assay: as above; details: P. falciparum in erythrocytes, SYBR Green DNA, 72 h; series mostly up to 28.7 µM
Method in brief: as §1

[7] = target: Glucocorticoid receptor (Homo sapiens) (UniProt P04150); assay: GR-GFP Redistribution (AID 450;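 active = compounds whose dose series gives a full or clear partial fitted curve of increased nuclear translocation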; note: potency is the fitted concentration of half-maximal effect); details: U2OS GR-GFP nuclear translocation, laser cytometry, 2 h
[8] = target: Glucocorticoid receptor (Homo sapiens) (UniProt P04150); assay: GR-EFC Redistribution (AID 451; calls by dose curve; note: potency is the fitted concentration of half-maximal effect); details: CHO-K1 GR-EFC translocation, beta-gal luminescence, 2 h
Method in brief: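 Translocation of GR-ED fusion to nuclear EA restores b-gal, read by luminescence after 1 h room-temperature detection. Engineered CHO-K1 biosensor cells, 1,000/well, exposed 2 h at 37 C to titrations up to 46 uM final.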

[9] = target: Mitogen-activated protein kinase 10 (Mus musculus) (UniProt Q61831); assay: JNK3 AlphaScreen Assay (AID 530); details: JNK3 lysate, c-Jun phosphorylation; series mostly up to 11.4 µM;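 note: kinase came from lysate of stimulated human HepG2 cells; signal reports phosphorylation of biotinylated GST-cJun 1-79 at Ser73 with 10 µM ATP; % is set by controls: 0 for no effect and ±100 for the full control effect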
Method in brief: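 Compound titrations were preincubated 15 minutes at room temperature with substrate, antibody and pre-activated JNK3-containing HepG2 lysate. Reactions were started with 10 uM ATP and stopped with EDTA-containing bead buffer for AlphaScreen detection.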

[10] = target: Cytochrome P450 2C19 (Homo sapiens) (UniProt P33261); assay: qHTS Assay for Inhibitors and Substrates of Cytochrome P450 2C19 (AID 899; active = well fitted curve in the direction sought with a large enough effect; an effect the other way counts as inactive or inconclusive; note: nearly all actives have a fitted effect of over 60% in size; note: potency is the fitted concentration of half-maximal effect); details: recombinant CYP2C19, luciferin-H EGE luminescence; series mostly up to 11.4 µM
Method in brief: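 Reactions contain 5nM enzyme, 10uM Luciferin-H EGE (KM) and 50mM KPO4; compound preincubates 10 min at 37C, NADPH regeneration starts turnover for 60 min. Luminescence after detection reagent gives activity.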

[11] = target: Cytochrome P450 1A2 (Homo sapiens) (UniProt P05177); assay: p450-cyp1a2 (AID 410; calls by dose curve; note: potency is the fitted concentration of half-maximal effect;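 for activity change, negative = inhibition: -100% = full effect of reference inhibitor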); details: recombinant CYP1A2, luciferin-ME demethylation, luminescence; series mostly up to 11.4 µM
Method in brief: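 Luminescent readout of luciferin formed from Luciferin-ME by human CYP1A2; data normalized against complete inhibition by 57 uM furafylline. Enzyme 20nM, substrate 100uM at Km, 100mM KPO4 buffer, 60 min reaction at room temperature.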

[12] = NFAT Signaling Pathway (AID 444); details: Jurkat NFAT-bla M1, carbachol, beta-lactamase ratio, 5 h; at 7.69 µM (top of the series) unless noted
Method in brief: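 Read-out: CCF4 FRET ratio (460 nm/530 nm) after 1 h RT dye loading, used for %activity and AC50 from titration series. Cells: Jurkat NFAT-β-lactamase/M1 line, treated with compound plus 1 uM carbachol for 5 h, 37 °C.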

[13] = target: Cytochrome P450 2D6 (Homo sapiens) (UniProt P10635); assay: qHTS Assay for Inhibitors and Substrates of Cytochrome P450 2D6 (AID 891; active = well fitted curve in the direction sought with a large enough effect; an effect the other way counts as inactive or inconclusive; note: potency is the fitted concentration of half-maximal effect; nearly all actives have a fitted effect of over 60% in size); details: recombinant CYP2D6, luciferin-ME EGE luminescence; series mostly up to 11.4 µM
Method in brief: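 Human CYP2D6 (5 nM) with 30 uM Luciferin-ME EGE (at Km) in 100 mM KPO4, compound preincubated 10 min, then NADPH regeneration system for 60 min at room temperature. Luciferin read by luminescence; normalized to 1.43 uM quinidine.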

[14] = target: Cytochrome P450 3A4 (Homo sapiens) (UniProt P08684); assay: qHTS Assay for Activators of Cytochrome P450 3A4 (AID 885; active = well fitted curve in the direction sought with a large enough effect; an effect the other way counts as inactive or inconclusive; note: nearly all actives have a fitted effect of over 65% in size); details: recombinant CYP3A4, Luciferin-PPXE luminescence, 60 min; series mostly up to 11.4 µM
Method in brief: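 Signal was normalized against complete inhibition by 57 uM ketoconazole. The reaction used 20nM CYP3A4 with 25uM Luciferin-PPXE, 10-min compound preincubation and a 60-min NADPH-supported step at RT.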

Chain of Cytochrome P450 2C19 (Homo sapiens) (P33261 whole entry, looked up): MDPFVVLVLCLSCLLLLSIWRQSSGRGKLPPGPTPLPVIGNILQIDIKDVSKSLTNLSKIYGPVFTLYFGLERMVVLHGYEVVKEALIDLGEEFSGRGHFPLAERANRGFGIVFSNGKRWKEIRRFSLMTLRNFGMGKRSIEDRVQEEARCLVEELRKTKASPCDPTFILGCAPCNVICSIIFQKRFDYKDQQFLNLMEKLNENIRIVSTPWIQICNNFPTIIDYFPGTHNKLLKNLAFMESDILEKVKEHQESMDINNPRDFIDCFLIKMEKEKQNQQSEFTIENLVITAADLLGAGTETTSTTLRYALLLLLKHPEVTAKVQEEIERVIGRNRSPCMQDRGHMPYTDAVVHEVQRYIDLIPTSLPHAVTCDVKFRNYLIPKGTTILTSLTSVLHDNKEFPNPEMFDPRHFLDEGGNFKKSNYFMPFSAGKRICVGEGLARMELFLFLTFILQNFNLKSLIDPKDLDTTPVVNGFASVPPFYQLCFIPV
Chain of Lysosomal acid glucosylceramidase (Homo sapiens) (P04062 whole entry, looked up): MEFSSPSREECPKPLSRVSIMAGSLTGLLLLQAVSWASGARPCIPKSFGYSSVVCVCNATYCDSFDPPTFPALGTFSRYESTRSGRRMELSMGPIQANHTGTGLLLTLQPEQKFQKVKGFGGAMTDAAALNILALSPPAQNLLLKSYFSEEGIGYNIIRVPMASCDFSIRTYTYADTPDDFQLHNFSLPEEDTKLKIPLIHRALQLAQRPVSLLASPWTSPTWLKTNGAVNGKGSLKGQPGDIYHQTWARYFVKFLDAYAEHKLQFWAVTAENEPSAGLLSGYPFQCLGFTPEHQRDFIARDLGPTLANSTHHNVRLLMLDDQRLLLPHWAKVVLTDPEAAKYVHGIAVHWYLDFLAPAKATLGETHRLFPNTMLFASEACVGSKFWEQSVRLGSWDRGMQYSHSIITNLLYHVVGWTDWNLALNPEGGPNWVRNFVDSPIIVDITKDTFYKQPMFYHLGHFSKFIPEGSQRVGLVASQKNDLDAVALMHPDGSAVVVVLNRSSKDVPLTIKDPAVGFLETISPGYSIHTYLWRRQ
Chain of Cytochrome P450 1A2 (Homo sapiens) (P05177 whole entry, looked up): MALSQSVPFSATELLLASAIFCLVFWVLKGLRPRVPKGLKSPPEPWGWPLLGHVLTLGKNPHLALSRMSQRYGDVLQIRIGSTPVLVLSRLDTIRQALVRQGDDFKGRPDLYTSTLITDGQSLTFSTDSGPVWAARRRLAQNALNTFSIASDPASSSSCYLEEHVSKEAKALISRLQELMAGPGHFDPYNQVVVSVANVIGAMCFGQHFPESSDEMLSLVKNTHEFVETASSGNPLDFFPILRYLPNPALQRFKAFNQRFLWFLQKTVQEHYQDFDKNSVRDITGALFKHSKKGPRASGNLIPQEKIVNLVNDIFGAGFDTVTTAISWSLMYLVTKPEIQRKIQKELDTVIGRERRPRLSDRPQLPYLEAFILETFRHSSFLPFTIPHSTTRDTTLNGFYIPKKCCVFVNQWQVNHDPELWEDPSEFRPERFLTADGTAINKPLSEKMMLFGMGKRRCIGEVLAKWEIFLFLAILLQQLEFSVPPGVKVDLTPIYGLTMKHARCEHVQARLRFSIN
Chain of 3',5'-cyclic-AMP phosphodiesterase 4B (Homo sapiens) (Q07343 whole entry, looked up): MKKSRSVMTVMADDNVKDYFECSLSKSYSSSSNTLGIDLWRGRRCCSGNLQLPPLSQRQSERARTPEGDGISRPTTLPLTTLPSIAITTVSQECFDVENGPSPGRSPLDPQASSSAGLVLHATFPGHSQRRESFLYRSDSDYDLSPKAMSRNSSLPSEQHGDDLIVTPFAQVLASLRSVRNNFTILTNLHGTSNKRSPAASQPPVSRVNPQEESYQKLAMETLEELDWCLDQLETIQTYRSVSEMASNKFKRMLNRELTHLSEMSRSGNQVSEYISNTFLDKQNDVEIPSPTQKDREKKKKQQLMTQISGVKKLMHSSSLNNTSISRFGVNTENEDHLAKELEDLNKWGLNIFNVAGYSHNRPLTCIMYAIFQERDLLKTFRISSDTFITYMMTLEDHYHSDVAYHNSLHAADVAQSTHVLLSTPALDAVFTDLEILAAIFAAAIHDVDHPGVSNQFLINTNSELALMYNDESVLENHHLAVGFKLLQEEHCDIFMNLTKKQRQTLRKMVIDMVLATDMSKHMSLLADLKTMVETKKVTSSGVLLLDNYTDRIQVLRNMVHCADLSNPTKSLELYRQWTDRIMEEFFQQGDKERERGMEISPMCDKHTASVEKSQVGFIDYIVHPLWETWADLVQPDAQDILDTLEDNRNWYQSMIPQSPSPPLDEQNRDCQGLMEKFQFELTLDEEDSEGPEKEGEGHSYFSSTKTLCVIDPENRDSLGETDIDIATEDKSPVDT
Chain of Glucocorticoid receptor (Homo sapiens) (P04150 whole entry, looked up, the tested form may be a part): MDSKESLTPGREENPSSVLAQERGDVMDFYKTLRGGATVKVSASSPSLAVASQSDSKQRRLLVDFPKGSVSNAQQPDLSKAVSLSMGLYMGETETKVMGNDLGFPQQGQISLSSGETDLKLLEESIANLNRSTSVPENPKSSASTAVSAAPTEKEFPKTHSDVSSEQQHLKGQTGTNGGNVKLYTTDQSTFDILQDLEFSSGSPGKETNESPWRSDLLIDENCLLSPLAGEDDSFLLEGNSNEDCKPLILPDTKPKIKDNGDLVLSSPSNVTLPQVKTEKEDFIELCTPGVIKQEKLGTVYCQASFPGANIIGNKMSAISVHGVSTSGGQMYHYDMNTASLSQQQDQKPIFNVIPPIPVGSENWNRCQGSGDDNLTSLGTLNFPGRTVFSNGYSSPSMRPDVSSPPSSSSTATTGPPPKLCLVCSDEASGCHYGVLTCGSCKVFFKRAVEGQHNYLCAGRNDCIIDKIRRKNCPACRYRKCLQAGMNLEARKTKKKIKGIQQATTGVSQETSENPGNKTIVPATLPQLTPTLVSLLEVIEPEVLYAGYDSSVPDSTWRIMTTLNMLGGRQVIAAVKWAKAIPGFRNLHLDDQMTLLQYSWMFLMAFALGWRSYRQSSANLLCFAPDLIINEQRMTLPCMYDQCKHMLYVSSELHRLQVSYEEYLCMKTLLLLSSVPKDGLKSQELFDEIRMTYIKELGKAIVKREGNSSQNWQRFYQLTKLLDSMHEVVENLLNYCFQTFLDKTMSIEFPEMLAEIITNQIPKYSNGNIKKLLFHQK
Chain of Cytochrome P450 3A4 (Homo sapiens) (P08684 whole entry, looked up): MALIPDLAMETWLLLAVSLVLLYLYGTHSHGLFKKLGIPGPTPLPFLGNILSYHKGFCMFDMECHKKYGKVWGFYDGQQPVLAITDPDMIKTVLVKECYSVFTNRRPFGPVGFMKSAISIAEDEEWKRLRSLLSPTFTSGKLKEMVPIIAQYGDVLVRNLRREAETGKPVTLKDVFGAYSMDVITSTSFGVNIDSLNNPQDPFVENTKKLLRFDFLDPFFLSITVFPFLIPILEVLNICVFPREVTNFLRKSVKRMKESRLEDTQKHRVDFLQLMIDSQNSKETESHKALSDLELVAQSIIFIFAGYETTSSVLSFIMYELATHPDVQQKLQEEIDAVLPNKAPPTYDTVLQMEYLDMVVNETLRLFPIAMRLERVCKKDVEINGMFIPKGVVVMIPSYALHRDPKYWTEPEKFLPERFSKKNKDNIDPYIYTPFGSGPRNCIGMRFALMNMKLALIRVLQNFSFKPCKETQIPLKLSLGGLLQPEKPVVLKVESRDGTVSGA
Chain of ATP-dependent 6-phosphofructokinase (Trypanosoma brucei brucei) (O15648 whole entry, looked up): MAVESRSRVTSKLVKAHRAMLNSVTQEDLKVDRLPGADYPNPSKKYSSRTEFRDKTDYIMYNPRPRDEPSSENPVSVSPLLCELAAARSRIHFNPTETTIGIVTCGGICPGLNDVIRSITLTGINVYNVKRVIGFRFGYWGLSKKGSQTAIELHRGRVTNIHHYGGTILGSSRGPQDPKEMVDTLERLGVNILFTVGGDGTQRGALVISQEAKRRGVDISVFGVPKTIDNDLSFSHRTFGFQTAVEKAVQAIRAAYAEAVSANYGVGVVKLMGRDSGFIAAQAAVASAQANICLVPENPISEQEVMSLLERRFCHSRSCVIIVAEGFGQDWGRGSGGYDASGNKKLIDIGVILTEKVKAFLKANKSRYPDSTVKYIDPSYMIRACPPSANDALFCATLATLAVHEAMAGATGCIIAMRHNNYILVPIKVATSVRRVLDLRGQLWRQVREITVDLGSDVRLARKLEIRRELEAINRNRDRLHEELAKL
Chain of Cytochrome P450 2D6 (Homo sapiens) (P10635 whole entry, looked up): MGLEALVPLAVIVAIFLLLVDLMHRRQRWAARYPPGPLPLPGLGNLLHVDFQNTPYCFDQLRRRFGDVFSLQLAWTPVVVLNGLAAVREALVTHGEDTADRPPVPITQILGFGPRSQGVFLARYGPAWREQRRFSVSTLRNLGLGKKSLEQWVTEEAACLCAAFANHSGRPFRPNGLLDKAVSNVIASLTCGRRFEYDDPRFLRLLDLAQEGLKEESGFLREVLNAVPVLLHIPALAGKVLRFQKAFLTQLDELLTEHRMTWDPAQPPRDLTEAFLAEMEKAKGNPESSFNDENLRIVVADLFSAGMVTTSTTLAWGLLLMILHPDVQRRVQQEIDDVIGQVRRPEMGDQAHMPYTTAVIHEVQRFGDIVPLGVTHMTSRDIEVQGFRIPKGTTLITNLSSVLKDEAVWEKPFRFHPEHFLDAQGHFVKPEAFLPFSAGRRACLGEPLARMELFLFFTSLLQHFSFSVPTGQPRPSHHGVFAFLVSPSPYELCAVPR

CN1[C@@H]2CC(OC(=O)[C@@H](CO)c3ccccc3)C[C@@H]1[C@H]1O[C@H]12 (stereo not given in full)
inactive: Potency [1] > 11.4 µM | activity change, negative = inhibition [2] 20.3% | activity, negative = inhibition [3] 6.14% | Potency [4] | outcome [5] | activity, negative = inhibition ([6]; parasite line A) 11.4% | activity, negative = inhibition ([6]; parasite line B) 4.71% | Potency (ATS189) | Potency (CP192) | Potency (CP201) | Potency (CP247)

CC(C)=C[C@H]1[C@@H](C(=O)Oc2ccccc2C(C)C)C1(C)C
inactive: Potency [1] > 11.4 µM | activity change, negative = inhibition [2] 9.15% | activity, negative = inhibition [3] 6.13% | Potency [7] > 46 µM | Potency [8] > 9.22 µM | Potency [9] | Potency [4]
active: Potency [10] 1.26 µM

O=C1c2ccccc2-c2ccc(N(Cc3ccc(Br)cc3)Cc3ccc(Br)cc3)cc21
inactive: Potency [1] > 11.4 µM | activity change, negative = inhibition [2] -16.3% | activity, negative = inhibition [3] 4.89% | Potency [7] > 46 µM | Potency [8] > 9.22 µM | Potency [4]

O=C(O)C(F)(F)C(F)(F)C(F)(F)C(F)(F)C(=O)O
inactive: Potency [1] > 11.4 µM | activity change, negative = inhibition [2] -0.129% | activity, negative = inhibition [3] 5.2% | Potency [7] > 46 µM | Potency [8] > 9.22 µM | Potency [9] | Potency [4]

c1ccc(B2OC[C@@H]3OB(c4ccccc4)O[C@H]([C@@H]4COB(c5ccccc5)O4)[C@@H]3O2)cc1
inactive: Potency [1] > 11.4 µM | activity change, negative = inhibition [2] -8.96% | activity, negative = inhibition [3] -6.35% | Potency [7] > 46 µM | Potency [8] > 9.22 µM | Potency [9] | Potency [4]

Cc1ccc(N=Nc2c(O)ccc3cc(S(=O)(=O)O)ccc23)cc1
inactive: Potency [1] > 11.4 µM | activity change, negative = inhibition [2] -18.1% | activity, negative = inhibition [3] -4.61% | Potency [7] > 46 µM | Potency [8] > 9.22 µM | Potency [4]

Cn1c(=S)c2[nH]c(SCCCc3ccccc3)nc2n(C)c1=O
inactive: Potency [1] > 11.4 µM | activity change, negative = inhibition [12] 3.04% | activity, negative = inhibition [3] -23.2% | Potency [7] > 46 µM | Potency [8] > 9.22 µM | Potency [9] | Potency [4]
active: Potency [11] 3.16 µM

CN(C)CCCN1c2ccc3ccccc3c2Sc2cccc(Cl)c21
active: Potency [11] 1 µM | Potency [13] 0.501 µM | Potency [10] 5.01 µM
inactive: Potency [1] > 11.4 µM | activity change, negative = inhibition [12] 1.06% | activity, negative = inhibition [3] 2.06% | Potency [8] > 9.22 µM | Potency [9] | Potency [4]

COc1cccc2c1C(=N)c1c(O)c3c(c(O)c1C2=O)C[C@](O)(C(C)=O)C[C@@H]3O[C@H]1C[C@H](N)[C@@H](O)[C@H](C)O1
inactive: Potency [1] > 11.4 µM | activity change, negative = inhibition [2] -2.66% | Potency [7] > 46 µM | Potency [8] > 9.22 µM | Potency [4]

CC(CC(=O)O)(CC(=O)O)c1ccccc1
inactive: Potency [1] > 11.4 µM | Potency [11] | activity change, negative = inhibition [12] 4.46% | activity, negative = inhibition [3] 7.69% | Potency [7] > 46 µM | Potency [8] > 9.22 µM | Potency [9] | Potency [4] | Potency [10]

CC(=O)O[C@H]1CC[C@@]2(C)C(=CC[C@@H]3[C@@H]4CC[C@H](c5cc(C(F)(F)F)n(C(C)=O)n5)[C@]4(C)CC[C@@H]32)C1
inactive: Potency [1] > 11.4 µM | Potency [11] | activity change, negative = inhibition [12] 12.1% | activity, negative = inhibition [3] 16.4% | Potency [7] > 46 µM | Potency [8] > 9.22 µM | Potency [9] | Potency [4]

CN(C)Cc1cc(O)c(O)c(CN(C)C)c1
inactive: Potency [1] > 11.4 µM | Potency [11] | activity change, negative = inhibition [12] 3.49% | activity, negative = inhibition [3] 2.92% | Potency [7] > 46 µM | Potency [8] > 9.22 µM | Potency [9] | Potency [4]

COc1ccc2c(=O)cc(-c3ccncc3)oc2c1OC
active: Potency [11] 1.58 µM | Potency [10] 1.58 µM
inactive: Potency [1] > 11.4 µM | activity change, negative = inhibition [12] 2.62% | activity, negative = inhibition [3] -17.8% | Potency [7] > 46 µM | Potency [8] > 9.22 µM | Potency [9] | Potency [4] | Potency [14]

CCCCNN
inactive: Potency [1] > 11.4 µM | activity change, negative = inhibition [11] -6.5% [at 2.29 µM] | activity change, negative = inhibition [12] 9.69% | activity, negative = inhibition [3] 4.29% | Potency [7] > 46 µM | Potency [8] > 9.22 µM | Potency [9] | Potency [4]

O=C(c1ccncc1)N1CCC2(CCCN(c3cccc(-c4ccccc4)c3)C2)CC1
active: Potency [11] 12.6 µM
inactive: Potency [1] > 11.4 µM | activity change, negative = inhibition [12] -6.09% | activity, negative = inhibition [3] -7.37% | Potency [8] > 46 µM | Potency [9]

CCC1=C(C[C@H]2NCCc3ccccc32)C[C@@H]2c3cc(OC)c(OC)cc3CCN2C1
inactive: Potency [1] > 11.4 µM | Potency [11] | activity, negative = inhibition [3] -23.5% | Potency [7] > 46 µM | Potency [8] > 9.22 µM | Potency [9] | Potency [4]

C=C(C)COc1ccc2c(c1)CCC1C2CC[C@]2(C)C(=O)/C(=N/O)CC12 (stereo not given in full)
inactive: Potency [1] > 11.4 µM | Potency [11] | activity, negative = inhibition [3] 9.84% | Potency [7] > 46 µM | Potency [8] > 9.22 µM | Potency [9] | Potency [4]
